Test results reported in PubChem BioAssay.
Calls of active or inactive are those of the source.

Tests used:
[1] = test system: Plasmodium falciparum Sir2 (PF13_0152, Sir2A); test: pfSir2 binders on small-molecule microarrays, primary screen, biochemical, small-molecule microarray, 635 nm fluorescence (AID 1098); settings: small-molecule microarray binding, fluorescence 635 nm; higher = more signal;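 further: score merges spot fluorescence intensity with its signal-to-noise ratio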
[2] = small-molecule microarray binders of probe aDKK1, primary screen, biochemical, biotinylated probe, 635/667 nm fluorescence (AID 1099); settings: higher = more signal;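 further: score merges 667nm spot fluorescence with signal to noise across triplicate slides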
[3] = small-molecule microarray binders of probe aCHRDL2, primary screen, biochemical, biotinylated probe, 635/667 nm fluorescence (AID 1100); settings: higher = more signal
[4] = splicing luciferase reporter signal modulators, primary screen, spliceosome inhibition project, cell-based, HEK293, splice +/- reporter (AID 1101); settings: luminescence, 24 h, higher = more signal, called active from +8 up or from −8 down;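 further: HEK293 cells carrying a splicing-competent luciferase reporter gene; test concentration not given here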
[5] = molecular target: Fibroblast growth factor 10 (Homo sapiens) (UniProt O15520); test: FGF10 binders on small-molecule microarrays, primary screen, biochemical, small-molecule microarray, 635 nm fluorescence (AID 1102); settings: FGF10 binding, fluorescence 635 nm, higher = more signal
[6] = test system: glycogen synthase kinase-3 (GSK3A per assay name; protocol says GSK3B); test: GSK3 binders on small-molecule microarrays, primary screen, biochemical, small-molecule microarray, 635 nm fluorescence, GSK3A (AID 1103); settings: small-molecule microarray binding, fluorescence 635 nm; higher = more signal; further: the record names both GSK3A and GSK3B
[7] = molecular target: Epidermal growth factor receptor (Homo sapiens) (UniProt P00533); test: EGFR binders on small-molecule microarrays, primary screen, biochemical, small-molecule microarray, 635 nm fluorescence (AID 1104); settings: EGFR binding, higher = more signal;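 further: score merges 667 nm emission intensity with spot signal to noise over triplicate slides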
[8] = molecular target: Follistatin-related protein 3 (Homo sapiens) (UniProt O95633); test: FSTL3 binders on small-molecule microarrays, primary screen, biochemical, small-molecule microarray, 635 nm fluorescence (AID 1105); settings: FSTL3 binding, higher = more signal;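 further: score merges emission near 667 nm and signal to noise per printed spot across three slides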
[9] = molecular target: Dickkopf-related protein 1 (Homo sapiens) (UniProt O94907); test: DKK1 binders on small-molecule microarrays, primary screen, biochemical, small-molecule microarray, 635 nm fluorescence scan (AID 1106); settings: DKK1 binding, higher = more signal;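 further: score merges emission near 667 nm with signal to noise over three replicate slides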
[10] = test system: Inhibin beta A chain (activin A); test: INHBA (activin A) binders on microarrays, primary screen, biochemical, small-molecule microarray, 635 nm fluorescence scan (AID 1107); settings: small-molecule microarray binding, higher = more signal;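 further: mouse activin A protein probed at 4.33 µg/mL on printed slides; score merges bound-protein fluorescence near 667 nm with spot signal-to-noise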
[11] = test system: Human papillomavirus type 1a protein E7 (residues 44-93); test: HPV1a E7 fragment binders on microarrays, primary screen, biochemical, small-molecule microarray, residues 44-93, 635 nm fluorescence (AID 1108); settings: small-molecule microarray binding, fluorescence 635 nm; higher = more signal;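 further: E7 fragment applied at 1 µg/mL in TBST for 1 h at 4 C; score combines spot fluorescence with its signal to noise ratio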
[12] = modulators of HCV replicon luciferase signal, primary screen, HCV replication inhibitor project, Huh7 cells, luciferase reporter (AID 1109); settings: 48 h, higher = more signal;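 further: huh7 hepatoma cells harbouring a luciferase neomycin HCV replicon reporter; luciferase luminescence as measure of HCV replicon replication; test concentration not given here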
[13] = molecular target: Left-right determination factor 2 (Homo sapiens) (UniProt O00292); test: LEFTY2 binders on small-molecule microarrays, primary screen, biochemical, small-molecule microarray, 635 nm fluorescence scan (AID 1110); settings: LEFTY2 binding, higher = more signal
[14] = molecular target: Calmodulin-1 (Homo sapiens) (UniProt P0DP23); test: CALM1 binders on microarrays, EGTA buffer, profiling panel, biochemical, small-molecule microarray, Cy5-labelled CALM1 (AID 1111); settings: Cy5-CALM1 binding fluorescence, higher = more signal;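 further: labelled calmodulin applied in Tris saline Tween buffer holding calcium plus EGTA and DTT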
[15] = molecular target: Calmodulin-1 (Homo sapiens) (UniProt P0DP23); test: calcium-bound CALM1 binders on microarrays, profiling panel, artefact control for SMM control-protein annotation, biochemical, small-molecule microarray, Cy5-labelled CALM1, plus calcium (AID 1112); settings: Cy5-CALM1 binding fluorescence, higher = more signal;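 further: score merges spot fluorescence with signal to noise from triplicate slides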
[16] = small-molecule microarray binders of probe aWnt5a, primary screen, biochemical, biotinylated probe, 635/667 nm fluorescence (AID 1113); settings: higher = more signal;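 further: score merges 667 nm fluorescence intensity with signal-to-noise per printed feature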
[17] = small-molecule microarray binders of probe aShh, primary screen, biochemical, biotinylated probe, 635/667 nm fluorescence (AID 1114); settings: higher = more signal;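 further: probe is biotin-labelled aShh protein from a stem cell growth factor screen; measures binding of labelled protein to compounds printed on the slide; score merges feature fluorescence at 667 nm with signal-to-noise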
[18] = small-molecule microarray binders of probe aNog, primary screen, biochemical, biotinylated probe, 635/667 nm fluorescence (AID 1115); settings: higher = more signal;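 further: probe is biotinylated aNog protein used at 0.15 µg/mL for 1 h at 4 C; z-score combines 667 nm fluorescence of each spot with its signal to noise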
[19] = molecular target: Torsin-1A-interacting protein 1 (Homo sapiens) (UniProt Q5JTV8); test: LAP1 binders from COS7 cell lysate, primary screen, small-molecule microarray, 635/667 nm fluorescence (AID 1116); settings: COS7-hLAP1 lysate binding, 635 nm fluorescence, higher = more signal
[20] = molecular target: Alpha-bungarotoxin (Bungarus multicinctus) (UniProt P60615); test: alpha-bungarotoxin binders on microarray, profiling panel, artefact control for SMM control protein annotation, biochemical, small-molecule microarray, Alexa647 label, 635/667 nm fluorescence (AID 1117); settings: alpha-BTX-A647 binding fluorescence, higher = more signal
Alpha-bungarotoxin (Bungarus multicinctus), sequence (P60615 whole entry, looked up): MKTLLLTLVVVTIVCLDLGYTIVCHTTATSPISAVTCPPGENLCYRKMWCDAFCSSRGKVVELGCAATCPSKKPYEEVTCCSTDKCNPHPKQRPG

Left-right determination factor 2 (Homo sapiens), sequence (O00292 whole entry, looked up): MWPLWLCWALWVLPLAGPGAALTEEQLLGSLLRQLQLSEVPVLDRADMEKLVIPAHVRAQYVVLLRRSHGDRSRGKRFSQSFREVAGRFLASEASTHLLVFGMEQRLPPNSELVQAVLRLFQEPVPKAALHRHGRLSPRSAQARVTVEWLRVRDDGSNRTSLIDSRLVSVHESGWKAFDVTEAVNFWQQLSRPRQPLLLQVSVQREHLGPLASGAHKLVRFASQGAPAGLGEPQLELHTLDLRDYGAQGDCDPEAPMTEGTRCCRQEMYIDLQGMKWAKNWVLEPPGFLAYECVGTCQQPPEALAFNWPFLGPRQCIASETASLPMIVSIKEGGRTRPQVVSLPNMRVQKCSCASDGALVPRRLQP
Fibroblast growth factor 10 (Homo sapiens), sequence (O15520 whole entry, looked up): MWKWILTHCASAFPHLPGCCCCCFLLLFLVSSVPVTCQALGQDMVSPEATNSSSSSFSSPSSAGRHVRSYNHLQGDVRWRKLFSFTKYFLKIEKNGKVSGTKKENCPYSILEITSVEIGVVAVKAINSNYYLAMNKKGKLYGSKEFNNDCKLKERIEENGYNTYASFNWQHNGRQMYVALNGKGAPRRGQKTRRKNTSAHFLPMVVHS
Torsin-1A-interacting protein 1 (Homo sapiens), sequence (Q5JTV8 whole entry, looked up): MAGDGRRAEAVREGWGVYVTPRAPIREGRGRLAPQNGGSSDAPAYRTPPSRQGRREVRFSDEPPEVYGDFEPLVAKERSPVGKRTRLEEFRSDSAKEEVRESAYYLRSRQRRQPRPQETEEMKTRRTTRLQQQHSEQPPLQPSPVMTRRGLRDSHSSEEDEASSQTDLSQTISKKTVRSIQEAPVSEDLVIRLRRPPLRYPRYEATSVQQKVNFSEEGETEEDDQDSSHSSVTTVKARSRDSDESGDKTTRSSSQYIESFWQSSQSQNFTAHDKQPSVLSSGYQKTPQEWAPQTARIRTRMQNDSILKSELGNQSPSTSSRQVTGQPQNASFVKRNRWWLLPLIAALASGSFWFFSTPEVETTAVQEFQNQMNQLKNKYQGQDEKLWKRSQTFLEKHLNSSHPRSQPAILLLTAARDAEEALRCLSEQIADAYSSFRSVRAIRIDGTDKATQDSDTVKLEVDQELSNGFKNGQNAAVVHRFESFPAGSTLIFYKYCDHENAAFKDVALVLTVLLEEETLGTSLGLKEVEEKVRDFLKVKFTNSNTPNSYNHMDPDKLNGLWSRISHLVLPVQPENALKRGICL
Follistatin-related protein 3 (Homo sapiens), sequence (O95633 whole entry, looked up): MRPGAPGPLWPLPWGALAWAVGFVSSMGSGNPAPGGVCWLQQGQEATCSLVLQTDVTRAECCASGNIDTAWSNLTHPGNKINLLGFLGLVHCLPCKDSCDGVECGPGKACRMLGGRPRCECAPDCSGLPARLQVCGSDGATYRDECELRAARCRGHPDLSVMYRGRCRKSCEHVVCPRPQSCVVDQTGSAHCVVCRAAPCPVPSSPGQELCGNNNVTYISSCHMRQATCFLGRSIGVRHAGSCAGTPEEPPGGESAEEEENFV
Dickkopf-related protein 1 (Homo sapiens), sequence (O94907 whole entry, looked up): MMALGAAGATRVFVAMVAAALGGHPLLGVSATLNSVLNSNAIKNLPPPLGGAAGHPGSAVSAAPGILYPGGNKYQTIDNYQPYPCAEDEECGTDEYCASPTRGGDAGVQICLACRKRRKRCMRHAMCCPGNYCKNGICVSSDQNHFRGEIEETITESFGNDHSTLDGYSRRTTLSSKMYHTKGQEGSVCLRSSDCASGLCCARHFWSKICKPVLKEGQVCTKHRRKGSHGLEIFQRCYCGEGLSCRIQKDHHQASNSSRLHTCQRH
Epidermal growth factor receptor (Homo sapiens), sequence (P00533 whole entry, looked up): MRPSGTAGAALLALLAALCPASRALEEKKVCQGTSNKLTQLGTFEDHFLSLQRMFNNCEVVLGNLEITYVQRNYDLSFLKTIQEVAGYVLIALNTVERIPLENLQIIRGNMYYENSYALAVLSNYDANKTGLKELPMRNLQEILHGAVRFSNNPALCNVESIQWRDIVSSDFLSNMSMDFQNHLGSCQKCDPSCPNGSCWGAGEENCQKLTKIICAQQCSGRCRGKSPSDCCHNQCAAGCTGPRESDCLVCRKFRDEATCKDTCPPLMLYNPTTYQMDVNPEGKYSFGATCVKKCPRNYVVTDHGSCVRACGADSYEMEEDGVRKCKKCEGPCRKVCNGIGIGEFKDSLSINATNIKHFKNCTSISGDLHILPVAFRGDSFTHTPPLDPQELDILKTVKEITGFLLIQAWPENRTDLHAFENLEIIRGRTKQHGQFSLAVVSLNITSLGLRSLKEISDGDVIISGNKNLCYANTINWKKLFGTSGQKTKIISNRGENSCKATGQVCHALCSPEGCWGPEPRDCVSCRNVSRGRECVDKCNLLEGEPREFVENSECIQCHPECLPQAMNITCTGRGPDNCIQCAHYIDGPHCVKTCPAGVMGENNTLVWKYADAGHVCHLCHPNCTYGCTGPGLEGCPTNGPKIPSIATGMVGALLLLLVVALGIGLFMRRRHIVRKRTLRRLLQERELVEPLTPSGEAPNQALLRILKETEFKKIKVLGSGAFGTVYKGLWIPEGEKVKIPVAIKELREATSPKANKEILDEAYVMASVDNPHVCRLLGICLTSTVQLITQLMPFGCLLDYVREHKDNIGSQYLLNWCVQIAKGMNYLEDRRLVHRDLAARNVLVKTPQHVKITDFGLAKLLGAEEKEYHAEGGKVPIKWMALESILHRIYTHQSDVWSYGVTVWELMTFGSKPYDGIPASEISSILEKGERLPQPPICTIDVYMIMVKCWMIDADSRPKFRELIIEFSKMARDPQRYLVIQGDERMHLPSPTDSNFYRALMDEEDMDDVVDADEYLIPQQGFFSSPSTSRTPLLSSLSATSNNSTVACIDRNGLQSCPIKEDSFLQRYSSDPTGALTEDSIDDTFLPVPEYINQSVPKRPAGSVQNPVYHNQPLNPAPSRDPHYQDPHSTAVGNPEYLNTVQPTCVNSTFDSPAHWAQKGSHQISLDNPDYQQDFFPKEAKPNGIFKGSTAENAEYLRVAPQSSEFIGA

| Structure (SMILES) | composite z-score [1] | composite z-score [2] | composite z-score [3] | z-score [4] | composite z-score [5] | composite z-score [6] | composite z-score [7] | composite z-score [8] | composite z-score [9] | composite z-score [10] | composite z-score [11] | z-score [12] | composite z-score [13] | composite z-score [14] | composite z-score [15] | composite z-score [16] | composite z-score [17] | composite z-score [18] | composite z-score [19] | composite z-score [20] |
| --- | --- | --- | --- | --- | --- | --- | --- | --- | --- | --- | --- | --- | --- | --- | --- | --- | --- | --- | --- | --- |
| NCCCCCCNC(=O)[C@@H]1C[C@@H]2C(=O)N[C@@H](Cc3ccccc3)C(=O)N2[C@@H]1c1ccc(O)cc1 | 0.791 | 0.678 | 0.709 | -0.573 (inactive) | 0.25 | 0.717 | 0.0626 | 0.367 | 0.627 | 1.15 | 1.12 | 0.355 | 0.093 | 2 | 1.32 | -0.11 | 0.318 | 0.075 | 0.526 | 1.3 |
| C=C(COC)/C(=C/C[C@H](OC(C)=O)c1ccc(CO)o1)c1cnc2ccccc2c1 | 1.05 | 0.0967 | 0.131 | -1.03 (inactive) | 0.979 | 1.29 | 0.477 | 1.48 | 0.639 | 1.61 | 0.729 | -1.18 | 0.149 | 0.143 | -0.387 | -0.0445 | 0.0893 | 0.186 | 0.845 | 2.83 |
| CC(C)CCC[C@@H](C)[C@H]1CC[C@@]2(C)C3=C(CC[C@]12C)[C@@]1(C)CC[C@H](OC(=O)CCl)C(C)(C)C1CC3 (stereo not given in full) | 0.346 | -0.0827 | -0.49 | 0.0767 (inactive) | 0.471 | 0.684 | 0.372 | 0.675 | 0.604 | 0.0773 | 0.637 | -0.143 | 0.448 | -0.0581 | -0.552 | 0.0115 | -0.424 | 0.0983 | 0.247 | 0.587 |
| CCCCCCC#C[Si](O[C@H](c1ccccc1)c1cn(Cc2ccccc2)nn1)(C(C)C)C(C)C | -0.068 | -0.0783 | -0.14 | -1.51 (inactive) | 0.232 | 0.305 | 0.302 | 0.388 | 0.279 | 0.403 | 0.382 | -1.93 | 0.367 | -0.0092 | 0.716 | -0.151 | -0.108 | -0.183 | 0.523 | 0.172 |
| C=CC[C@@H](OC(=O)Nc1ccc(SC)cc1)c1ccc(OCCO)cc1 | 1.28 | 0.271 | 1.29 | -1.83 (inactive) | 0.0292 | -0.381 | -1.4 | -0.805 | -1.42 | -0.148 | -0.318 | 2.1 | -0.952 | -0.0326 | 0.835 | -0.208 | 0.358 | 0.133 | 1.01 | -0.68 |
| CC(C)N1C(=O)c2ccccc2[C@@H](C(=O)NCc2ccccc2)[C@@H]1c1ccc(CO)cc1 | 1.05 | 0.326 | 0.932 | -0.242 (inactive) | -0.844 | 0.192 | -0.183 | -0.0398 | -0.319 | 0.481 | 0.319 | 0.313 | -0.514 | -0.808 | 0.306 | -0.178 | -0.203 | 0.198 | 0.481 | -1.92 |
| NCCCCCNC(=O)[C@H]1C[C@H]2C(=O)NCC(=O)N2[C@H]1c1ccc(O)cc1 | 1.02 | 0.154 | 0.212 | -0.25 (inactive) | 1.37 | 1.31 | 0.383 | 1.07 | 1.74 | 0.324 | 0.861 | 0.245 | 1.49 | 1.53 | 0.954 | -0.0981 | -0.206 | -0.216 | 0.712 | 2.71 |
| NC(=O)N1C(=O)C2C(C1=O)C1C=C(c3ccc(CO)cc3)C2C(C2CC2)N1Cc1cc2c(cc1Br)OCO2 (stereo not given) | 0.105 | 0.176 | 0.691 | -0.87 (inactive) | 0.151 | 0.314 | -0.505 | -0.0544 | -0.196 | 1.34 | 0.0207 | -1.03 | -0.254 | 0.438 | 0.163 | -0.124 | -0.0146 | -0.0689 | 1.11 | 0.55 |
